The values that follow come from PubChem BioAssay.

The source made the active and inactive calls.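 How the source made its calls, unless noted: active means compound raises GLP1 secretion from the human gut endocrine cells, with no numeric limit stated; inactive means the rest.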

A short description of test [1]: stimulators of nuclear beta-catenin in C2C12, primary screen, imaging, WNT3A-conditioned medium, mouse C2C12, NPC library (AID 1117326; in the data active means nuclear beta-catenin stimulation mostly above about 4.2%, no sharp cut-off; inactive means mostly below about 10%; further: reference of the scale not given here). The following applies: stronger effect = higher value.
The nature of test [2]: stimulators of insulin release from INS-1E, primary screen, cell-based, 5 mM glucose, NPC library (AID 1117329;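 active means compound raises insulin release from rat beta cells at 5 mM glucose, no numeric limit stated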; further: reference of the scale not given here). The conditions noted are these: rat INS-1E insulin secretion, at 10 µM, stronger effect = higher value.
Test [3] is described as follows: growth inhibition of GSK3B-pretreated HCT116 cells – cell-based, CellTiter-Glo, 0.2 to 20 µM (AID 1117336;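 active means compounds lowering colon cancer cell viability after pretreatment blocking the GSK3B kinase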). The following applies: HCT116 viability after GSK3B inhibitor, at 20 µM, stronger effect = higher value.
Test [4] is described as follows: inhibition of endothelial tube formation, primary screen, imaging, VEGF stimulated, CD31 staining, tube area, NPC library (AID 1117340;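 active means compound that reduces growth-factor-driven endothelial tube area in a mixed cell culture, no cutoff stated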). The following applies: VEGF-stimulated ADSC/ECFC co-culture, at 10 µM, stronger effect = higher value.
The nature of test [5]: glucagon-like peptide 1 release enhancers, primary assay, NCI-H716 cell line, NPC library (AID 1117341). Further: reference of the scale not given here. The following applies: NCI-H716 cells, at 10 µM, stronger effect = higher value.
Test [6] is described as follows: HCT116 colon cancer cell growth inhibition, primary screen, CellTiter-Glo luminescence, NPC library (AID 1117342;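 active means compounds that lower survival of HCT116 colon cancer cells in the luminescence readout, no numeric limit stated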). The conditions noted are these: at 20 µM (top of the series).
Test [7] can be described thus: CellTiter-Glo luminescent readout of SW480 viability loss, NPC library primary (AID 1117343;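 active means compounds that lower viability of the colon cancer cells in the luminescence readout, with no numeric limit stated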). The following applies: CellTiter-Glo luminescence; at 20 µM (top of the series).
Test [8] in a line: decreased DLD-1 cellular survival, CellTiter-Glo luminescent readout, NPC compound collection, primary HTS (AID 1117346;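 active means compounds that lower survival of DLD-1 colon cancer cells in the luminescence readout, no cutoff given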). The following applies: DLD-1 viability, CellTiter-Glo luminescence; at 20 µM (top of the series).

Turning to `C[C@]12CC[C@H]3[C@@H](CC[C@@]45O[C@H]4C(O)=C(C#N)C[C@]35C)[C@H]1CC[C@H]2O`, the nuclear beta-catenin stimulation was 1.5% (inactive) in test [1] (at 10 µM) and 1.1% in test [1] (stimulation, at 2 µM). Besides, the insulin secretion stimulation in test [2] is -0.7% (inactive). The viability decrease in test [3] was -177% (inactive). Further, the tube area decrease in test [4] is 28.3% (inactive). Moreover, in test [5], the GLP1 secretion stimulation was -1.5% (inactive). In addition, in test [6], the inhibition of viability was 11.5% (inactive). The viability decrease (inhibition) was 5.1% (inactive) in test [7] and -16.6% (inactive) in test [8].
As for `Nc1ccc(N)cc1`, the nuclear beta-catenin stimulation in test [1] (at 10 µM) was -0.1% (inactive); in test [1] (stimulation, at 2 µM) it was 0.8%. In addition, the insulin secretion stimulation in test [2] is -3.1% (inactive). Also, in test [3], the viability decrease was -2.35% (inactive). For the same compound, the tube area decrease in test [4] is -29.4% (inactive). Further, the GLP1 secretion stimulation in test [5] is 4.2% (inactive). The inhibition of viability in test [6] is 51% (active). The viability decrease (inhibition) in test [7] was 84.1% (active); in test [8], -15.2% (inactive).
For `CCc1ccc(C2CCNCC2)cc1`, the nuclear beta-catenin stimulation was -1.4% (inactive) in test [1] (at 10 µM) and -0.7% in test [1] (stimulation, at 2 µM). Besides, the insulin secretion stimulation in test [2] was 4% (inactive). Further, the viability decrease in test [3] was -2.8% (inactive). Further, the tube area decrease in test [4] was 1.2% (inactive). In addition, the GLP1 secretion stimulation in test [5] is -5.6% (inactive). Moreover, the inhibition of viability in test [6] is 24.1% (inactive). The viability decrease (inhibition) in test [7] was 9% (inactive); in test [8], -8.7% (inactive).
As for `CCN1CCCC1CNC(=O)C(O)(c1ccccc1)c1ccccc1` (configuration not stated), the nuclear beta-catenin stimulation in test [1] (at 10 µM) was 1.8% (inactive); in test [1] (stimulation, at 2 µM) it was 1.9%. For the same compound, the insulin secretion stimulation in test [2] is 8.1% (inactive). Also, the viability decrease in test [3] was -4.1% (inactive). In addition, the tube area decrease in test [4] was -2.9% (inactive). The GLP1 secretion stimulation in test [5] was -0.1% (inactive). Besides, in test [6], the inhibition of viability was 10.9% (inactive). The values for the viability decrease (inhibition) in test [7] and in test [8] were 24.2% (inactive) and -4.5% (active), respectively.
In the case of `O=c1oc2ccccc2c(O)c1C(CC(O)c1ccc(-c2ccc(Br)cc2)cc1)c1ccccc1` (configuration not stated), the nuclear beta-catenin stimulation in test [1] (at 10 µM) was 8.3% (inactive); in test [1] (stimulation, at 2 µM), 2.6%. The insulin secretion stimulation in test [2] is 3.6% (inactive). The viability decrease in test [3] is 100% (active). In addition, in test [4], the tube area decrease was 2.4% (inactive). Moreover, the GLP1 secretion stimulation in test [5] is 23.9% (active). Further, the inhibition of viability in test [6] is 101% (active). Further, the viability decrease (inhibition) in test [7] was 122% (active); in test [8], 103% (active).
Take `CCN(CC)Cc1nccn1-c1ccc([N+](=O)[O-])cc1C(=O)c1ccccc1Cl`: the nuclear beta-catenin stimulation in test [1] (at 10 µM) was -1.2% (inactive); in test [1] (stimulation, at 2 µM), -0.2%. In test [2], the insulin secretion stimulation is 7.4% (inactive). Also, the viability decrease in test [3] is -3% (inactive). The tube area decrease in test [4] was 2.7% (inactive). The GLP1 secretion stimulation in test [5] was -0.3% (inactive). Also, in test [6], the inhibition of viability was 28.5% (inactive). Moreover, the viability decrease (inhibition) in test [7] was 39.7% (inactive); in test [8], 0% (inactive).
As for `NNc1ccccc1`, the nuclear beta-catenin stimulation in test [1] (at 10 µM) was 0.8% (inactive); in test [1] (stimulation, at 2 µM) it was 2.4%. Besides, the insulin secretion stimulation in test [2] is -1.6% (inactive). Further, the viability decrease in test [3] was 14.6% (inactive). Further, the tube area decrease in test [4] is 26.7% (inactive). For the same compound, the GLP1 secretion stimulation in test [5] was 3.7% (inactive). For the same compound, in test [6], the inhibition of viability was -3.85% (inactive). Also, the viability decrease (inhibition) was 45% (inactive) in test [7] and 21.2% (inactive) in test [8].
As to `S=C(SSC(=S)N1CCCCC1)N1CCCCC1`, the nuclear beta-catenin stimulation is 1.8% (inactive) in test [1] (at 10 µM) and 0.4% in test [1] (stimulation, at 2 µM). The insulin secretion stimulation in test [2] is -2.6% (inactive). Further, in test [3], the viability decrease was -2.9% (inactive). The tube area decrease in test [4] is 8.9% (inactive). For the same compound, the GLP1 secretion stimulation in test [5] is -2.3% (inactive). In addition, in test [6], the inhibition of viability is -14.8% (inactive). For the same compound, the figures for the viability decrease (inhibition) in test [7] and in test [8] were 13.2% (inactive) and -3.5% (inactive), respectively.
